Data from PubChem BioAssay AID1159580 (chemical genetic matrix, 2015).
Screen size: about 5,500 compounds; about 2,000 (36%) were called active. Inconclusive results (about 18%) are left out. Rule as the data show it: active = normalized growth mostly below about 0.91 (no sharp cut-off); inconclusive = no clear call, values can overlap the other calls; inactive = mostly above about 0.92. The list shows a part of the results.

Test: chemical genetic growth profiling, strain panel (AID 1159580);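 also: tested at 20 µM; growth read once vehicle control cultures reached saturation at 30 °C; 1 = growth at the plate median or of vehicle wells; lower values mean less growth of the strain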
Settings: S. cerevisiae deletion strains, growth OD

Measured: normalized growth

CCC(=O)OCC(=O)C1(OC(=O)CC)C(C)CC2C3C(Cl)CC4=CC(=O)C=CC4(C)C3C(O)CC21C (stereo not given)
inactive: locus YAL021C, strain ccr4, active compounds read low 1.02 | locus YAL026C, strain drs2, active compounds read low 1.03 | locus YAL030W, strain snc1, active compounds read low 1.01 | locus YBL061C, strain skt5, active compounds read low 1.01 | locus YBR009C, strain hhf1, active compounds read low 1.09 | locus YBR023C, strain chs3, active compounds read low 1.02 | locus YBR171W, strain sec66, active compounds read low 1.04 | locus YBR231C, strain swc5, active compounds read low 1.02 | locus YBR279W, strain paf1, active compounds read low 1.01 | locus YCL011C, strain gbp2, active compounds read low 1.06 | locus YCL016C, strain dcc1, active compounds read low 1.04 | locus YCL069W, strain vba3, active compounds read low 1.04 | locus YCR088W, strain abp1, active compounds read low 1.03 | locus YDL005C, strain med2, active compounds read low 1.02 | locus YDL040C, strain nat1, active compounds read low 1.01 | locus YDR001C, strain nth1, active compounds read low 1.04 | locus YDR069C, strain doa4, active compounds read low 1.02 | locus YDR137W, strain rgp1, active compounds read low 1.03 | locus YDR159W, strain sac3, active compounds read low 1.01 | locus YDR195W, strain ref2 1 | locus YDR297W, strain sur2, active compounds read low 1.03 | locus YDR334W, strain swr1, active compounds read low 1.02 | locus YDR335W, strain msn5, active compounds read low 1.05 | locus YDR392W, strain spt3, active compounds read low 1.08 | locus YEL003W, strain gim4, active compounds read low 1.04 | locus YEL037C, strain rad23, active compounds read low 1.05 | locus YEL061C, strain CIN8 (second series), active compounds read low 1.02 | locus YER015W, strain faa2, active compounds read low 1.01 | locus YER016W, strain bim1, active compounds read low 1.04 | locus YER111C, strain swi4, active compounds read low 1.04 | locus YER155C, strain BEM2 (second series), active compounds read low 1.08 | locus YFR010W, strain ubp6, active compounds read low 1.02 | locus YGL167C, strain pmr1, active compounds read low 1.06 | locus YGL173C, strain kem1, active compounds read low 1.02 | locus YGL227W, strain vid30, active compounds read low 1.01 | locus YGL240W, strain doc1, active compounds read low 1.01 | locus YGL253W, strain hxk2, active compounds read low 1.02 | locus YHR013C, strain ard1, active compounds read low 1.08 | locus YHR027C, strain rpn1, active compounds read low 1.03 | locus YHR142W, strain chs7, active compounds read low 1.04 | locus YJL092W, strain hpr5, active compounds read low 1.04 | locus YJL095W, strain BCK1 (second series), active compounds read low 1.06 | locus YJL115W, strain asf1, active compounds read low 1.02 | locus YJL129C, strain trk1, active compounds read low 0.987 | locus YJL154C, strain vps35, active compounds read low 1.03 | locus YJL164C, strain tpk1, active compounds read low 1.07 | locus YJL166W, strain qcr8, active compounds read low 1 | locus YKL160W, strain elf1, active compounds read low 1.04 | locus YKR026C, strain gcn3, active compounds read low 1.03 | locus YKR091W, strain srl3, active compounds read low 1.03 | locus YLL001W, strain dnm1, active compounds read low 1.06 | locus YLL026W, active compounds read low 1.04 | locus YLL041C, strain sdh2, active compounds read low 1.05 | locus YLR027C, strain aat2, active compounds read low 1.06 | locus YLR221C, strain rsa3, active compounds read low 1.07 | locus YLR258W, strain gsy2, active compounds read low 1.07 | locus YLR262C, strain YPT6 (second series), active compounds read low 1.04 | locus YLR320W, strain mms22, active compounds read low 1.02 | locus YLR342W, strain FKS1, active compounds read low 1.03 | locus YLR357W, strain rsc2, active compounds read low 1.09 | locus YLR370C, strain arc18, active compounds read low 1.03 | locus YLR384C, strain iki3, active compounds read low 1.03 | locus YML120C, strain ndi1, active compounds read low 1.02 | locus YMR058W, strain fet3, active compounds read low 1.02 | locus YMR125W, strain sto1, active compounds read low 1.07 | locus YMR129W, active compounds read low 1.03 | locus YMR205C, strain PFK2, active compounds read low 1.02 | locus YMR231W, strain pep5, active compounds read low 1.03 | locus YNL071W, strain lat1, active compounds read low 1.02 | locus YNL209W, strain ssb2, active compounds read low 1.01 | locus YNL248C, strain rpa49, active compounds read low 1.03 | locus YNL322C, strain KRE1 (second series), active compounds read low 1.01 | locus YNR049C, strain mso1, active compounds read low 1.03 | locus YOR001W, strain rrp6, active compounds read low 1.04 | locus YOR070C, strain gyp1, active compounds read low 1.02 | locus YOR080W, strain dia2, active compounds read low 1.02 | locus YOR083W, strain WHI5, active compounds read low 1.04 | locus YOR106W, strain vam3, active compounds read low 1 | locus YOR265W, strain rbl2, active compounds read low 1.02 | locus YOR270C, strain vph1, active compounds read low 0.923 | locus YOR290C, strain snf2, active compounds read low 1.06 | locus YPL051W, strain arl3, active compounds read low 1.04 | locus YPL078C, strain atp4, active compounds read low 0.999 | locus YPL106C, strain sse1, active compounds read low 1.12 | locus YPL240C, strain hsp82, active compounds read low 1.02
